According to paper PMC13494018:
A number with no mark means an inactive call. No rule for the calls is given here.

Biological target: CD276, Q5ZPR3
Sequence (Q5ZPR3 whole entry): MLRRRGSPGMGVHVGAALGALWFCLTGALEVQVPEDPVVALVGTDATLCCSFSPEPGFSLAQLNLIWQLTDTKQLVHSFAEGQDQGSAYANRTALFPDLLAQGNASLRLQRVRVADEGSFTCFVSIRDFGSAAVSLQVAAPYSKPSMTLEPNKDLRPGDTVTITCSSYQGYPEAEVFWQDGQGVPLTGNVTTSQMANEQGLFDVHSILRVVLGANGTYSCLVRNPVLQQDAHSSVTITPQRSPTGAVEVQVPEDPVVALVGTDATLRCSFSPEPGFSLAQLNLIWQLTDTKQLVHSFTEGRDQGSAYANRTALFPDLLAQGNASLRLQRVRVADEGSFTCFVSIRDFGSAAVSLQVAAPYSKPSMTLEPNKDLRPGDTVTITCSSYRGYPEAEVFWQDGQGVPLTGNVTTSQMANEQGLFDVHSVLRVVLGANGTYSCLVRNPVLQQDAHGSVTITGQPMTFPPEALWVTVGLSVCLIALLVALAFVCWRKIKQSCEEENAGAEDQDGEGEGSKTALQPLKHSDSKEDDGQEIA

B1: design_615_ab801fab-270b-4f6a-b2b5-83c165df418c_2173_dldesign_0_cycle1_af2pred (protein)
chain: LTPEEKQKLIEEGTELRNKGAALANQAMLAAAAGDKATAKELMAKAKEYFDKAIELYEKAGDEKKAESVKKLKDTLTSAFEAQLAA
binding in a display sort: not found

B2: design_615_ab801fab-270b-4f6a-b2b5-83c165df418c_921_dldesign_0_cycle1_af2pred (protein)
chain: SAALKAALAALDAAEKAAEAADPEVAAIVRATREAVKKAPDEVAAKAAQMATAIESLAKAGFVASARATARNLLAYVSAAVAAAE
binding in a display sort: not found

B3: design_615_ab801fab-270b-4f6a-b2b5-83c165df418c_2473_dldesign_0_cycle1_af2pred (protein)
chain: SPEALTAAVRAEGDALLAEAEATAAADPEAGKAAYEAAIRRLLGLAARLLQESPAAAQAALDRAVELAAKLEEL
binding in a display sort: not found

B4: design_615_ab801fab-270b-4f6a-b2b5-83c165df418c_2359_dldesign_0_cycle1_af2pred (protein)
chain: MEEDVALLRDIARLGRESLERARAGTAAEAERALADFTAAADAAIARLAPGEGAALLAANMRARFAAEMRAVAAAKAA
binding in a display sort: not found

B5: design_615_ab801fab-270b-4f6a-b2b5-83c165df418c_1933_dldesign_0_cycle1_af2pred (protein)
chain: ALQGALRSAAALLRNAAESEDPESREKLLDVAADLAAYAATLDPAAGAALAAAVEEARREGPEGARRAAELAAALAAA
binding in a display sort: not found

B6: design_615_ab801fab-270b-4f6a-b2b5-83c165df418c_1503_dldesign_0_cycle1_af2pred (protein)
chain: AAALAAAQAAAGATALETLEVASKAAKAGSPEVAAEANKLAQQATQLAQQAAQGDLATAKAQLAAIQKLLAQAKELLKK
binding in a display sort: not found

B7: design_616_e8336982-fa4d-4d7c-b06f-9007953e1994_173_dldesign_0_cycle1_af2pred (protein)
chain: MEEKSKELKKKLEEAKKIAKEDPEKGAELAAEAAKEAAEAGDFGSAGEAIVLIAKMGTPKASRELAEASRYLIAAIRAA
binding in a display sort: not found

B8: design_615_ab801fab-270b-4f6a-b2b5-83c165df418c_806_dldesign_0_cycle1_af2pred (protein)
chain: AAQAQAIEQLEKLIETAKELAKERPEEKEEILGKAHETAGQVLTLIAKGLQDPATAEQALKLAQAKLKEMEKKLKEAKA
binding in a display sort: not found

B9: design_615_ab801fab-270b-4f6a-b2b5-83c165df418c_1818_dldesign_0_cycle1_af2pred (protein)
chain: DPRAAASQALAAATADALLARLGELAGADVADRLRALLAGDAASKAEAARLARALAEEWRARNPAAAAALYGIAVLAESLAA
binding in a display sort: not found

B10: design_616_e8336982-fa4d-4d7c-b06f-9007953e1994_361_dldesign_0_cycle1_af2pred (protein)
chain: AAAQAKALAAQAKAAIESGSLSPGEVARLAVKAGAYAMAAANADPSIAAEMQALAQDLFAKVDEYIAKVAA
binding in a display sort: not found

B11: design_615_ab801fab-270b-4f6a-b2b5-83c165df418c_1262_dldesign_0_cycle1_af2pred (protein)
chain: KEAAEKAAEKKAEEIKKIAEIAGGAVSPEDAAKIKKEAEEKIEELKKFAKESTPEEAEKYGQELVLEFSQSATKVMVAAAKAA
binding in a display sort: not found

B12: design_615_ab801fab-270b-4f6a-b2b5-83c165df418c_1097_dldesign_0_cycle1_af2pred (protein)
chain: SEAMKTAGAKILTATAASLERQLAEARANPGELRPRAAALAQLAAQLAESAKAIGDEETAARLAAISAEAAALAA
binding in a display sort: not found

B13: design_615_ab801fab-270b-4f6a-b2b5-83c165df418c_2317_dldesign_0_cycle1_af2pred (protein)
chain: GAARMAAAGAQAAALAAELPAAVDPMLEGILNPETREAHEAEARAIARALDPENAEELWARVLRAAMGLLLAQGLARA
binding in a display sort: not found

B14: design_616_e8336982-fa4d-4d7c-b06f-9007953e1994_177_dldesign_0_cycle1_af2pred (protein)
chain: AGQATYNAAKAMAKSAAAMYLAGKYEDAEKVYQVAVDLAQSLIADPASKAQGEKALAYAKETYAKAKAEAEKKAA
binding in a display sort: not found

B15: design_615_ab801fab-270b-4f6a-b2b5-83c165df418c_1881_dldesign_0_cycle1_af2pred (protein)
chain: ALAAELAREALRAEAERIAAAKLAEAKAGTPETAQAQAAYLVSLAEEHPETAGIYLGAAAQIHAVLIAKTA
binding in a display sort: not found

B16: design_615_ab801fab-270b-4f6a-b2b5-83c165df418c_1854_dldesign_0_cycle1_af2pred (protein)
chain: LRERAESNLAFAQTALEAAKQAKAAGAPQSLVQGLANIAERAAQLAIEEAAKDPALAPLAEEAKKVAEEAKKVAA
binding in a display sort: not found

B17: design_615_ab801fab-270b-4f6a-b2b5-83c165df418c_1773_dldesign_0_cycle1_af2pred (protein)
chain: SETAEEARRAVERLKEAAKKLAKAGTPEHAGYAEGLVTTTTALVERLLAAGREEEALRAARRALERAERLLKKALA
binding in a display sort: not found

B18: design_615_ab801fab-270b-4f6a-b2b5-83c165df418c_1027_dldesign_0_cycle1_af2pred (protein)
chain: KEALEKAKKEAEKILKEAAEKVSPEVAKYVEEAAKQPTIEEMIHKVLLAAAKAGQVNLEDGKILLEAAEKIAAIYKKAKEE
binding in a display sort: not found

B19: design_615_ab801fab-270b-4f6a-b2b5-83c165df418c_1174_dldesign_0_cycle1_af2pred (protein)
chain: ADEEDLAAAKKRLEDTKKLVEINLTMANQGPLGAKAAIASLNTQIKVLEAAKKAATPAAQPELDKAIAIAKAALAEAKAKAAA
binding in a display sort: not found

B20: design_616_e8336982-fa4d-4d7c-b06f-9007953e1994_74_dldesign_0_cycle1_af2pred (protein)
chain: EKEAQEKREKAKKLIEEIKKLAKEVAANPAISGMLNQLAKAAETAAANSSPEQGLKNAEKWLEIGKEAAKTAAA
binding in a display sort: not found

B21: design_615_ab801fab-270b-4f6a-b2b5-83c165df418c_1179_dldesign_0_cycle1_af2pred (protein)
chain: SPTEIAGKAVREIQELTEQAIANPETAEQLAAEAKKVAEEAGKKTGEGLAQLLKNVAAQREKEVQAALAA
binding in a display sort: not found

B22: design_615_ab801fab-270b-4f6a-b2b5-83c165df418c_776_dldesign_0_cycle1_af2pred (protein)
chain: MEEAEEAYREAEEIKRETKAKAEAGTLTAQEAMEALARLEELREKLRELAEEEGEEAEEYYREVNEYAVEVSRIANAVFAAERAA
binding in a display sort: not found

B23: design_615_ab801fab-270b-4f6a-b2b5-83c165df418c_2088_dldesign_0_cycle1_af2pred (protein)
chain: DTERKLALLQEAIVKLTEALAAYNTDPATGRALAREAAELLKEAGLEEAAELARKAAEDPENGFEYARRALGLVTKAYIELSR
binding in a display sort: not found

B24: design_615_ab801fab-270b-4f6a-b2b5-83c165df418c_2427_dldesign_0_cycle1_af2pred (protein)
chain: AMEAAKAAAKAAAAAAAAAGLTDLAAEIAAAAKEAEETGIEGANRLMGLAARYAVQHPALNAAMSALIEAAGAYIAEAA
binding in a display sort: not found

B25: design_615_ab801fab-270b-4f6a-b2b5-83c165df418c_2496_dldesign_0_cycle1_af2pred (protein)
chain: GEKEELIKKAEEKAAKAKEYEAKAKAAAADPAKAVEYYNKALYLYLEAAKLASKADPELAKKYSDEANKVAKKAIEAAKAA
binding in a display sort: not found

B26: design_615_ab801fab-270b-4f6a-b2b5-83c165df418c_1064_dldesign_0_cycle1_af2pred (protein)
chain: AREQAQQALDFALANAQLIAQRRGEAGKRLAELVQKALEADEEEALKYLEEAIRLAEELAKDPAVAALARAAILALREARRLLE
binding in a display sort: not found

B27: design_616_e8336982-fa4d-4d7c-b06f-9007953e1994_26_dldesign_0_cycle1_af2pred (protein)
chain: SLEEAAAQAQALVDQATALGAQDYASASQGIALLAEAAKLVEEAGLPPETAAAIMAAINAALATVSKNAAAFVAA
binding in a display sort: not found

B28: design_615_ab801fab-270b-4f6a-b2b5-83c165df418c_706_dldesign_0_cycle1_af2pred (protein)
chain: ASAARMAEIQAKGEEVAEKAKEKYKELLERLPDPEEALAEARAYLREVGAQYSGAVLGYALSLFESWAEEEL
binding in a display sort: not found

B29: design_615_ab801fab-270b-4f6a-b2b5-83c165df418c_1266_dldesign_0_cycle1_af2pred (protein)
chain: AAALEEAKAQLKKLAEELLEKSKEAAKLGSDAAIAVTSKYVAKGSALLVQYPEVSSEPLVEAVKEASKLIKEA
binding in a display sort: not found

B30: design_615_ab801fab-270b-4f6a-b2b5-83c165df418c_2322_dldesign_0_cycle1_af2pred (protein)
chain: AQAEVKAKAEKLIEELIKASSEVVAAAAKAGDGESAVEANKAASEAIKKIKAAAKAGDLEAAKKAAEEGMKKLKELKAKVEAK
binding in a display sort: not found

B31: design_615_ab801fab-270b-4f6a-b2b5-83c165df418c_1187_dldesign_0_cycle1_af2pred (protein)
chain: AAAEEVARRGASALAAGQNLIEMAKAASPEAAAVATAALAQAKALLAQGTPEAAEQAQQVINDAMAQVSKIMIAAA
binding in a display sort: not found

B32: design_615_ab801fab-270b-4f6a-b2b5-83c165df418c_1575_dldesign_0_cycle1_af2pred (protein)
chain: GEEEEKKKKEKFEEAAEKVNKGLALASQAALADPKYQPVLAKVVELAKEAEKLKKEGKAEEALKKAEEAYEVAKKALAAVKAA
binding in a display sort: not found

B33: design_615_ab801fab-270b-4f6a-b2b5-83c165df418c_2495_dldesign_0_cycle1_af2pred (protein)
chain: GEAEAKFAEALALLDRAEELAKGGDAAQLAEASALLTQAIELATQVSPEKRAEISRRAAEISKRLLAQLAA
binding in a display sort: not found

B34: design_615_ab801fab-270b-4f6a-b2b5-83c165df418c_1763_dldesign_0_cycle1_af2pred (protein)
chain: EELVERLRLMRDVVAAALAAAGLDADAFAALLEAAAAAAREDPARAVELLARVAERAEELAAKASPLQRGVLRFAVTVARGAAAALA
binding in a display sort: not found

B35: design_616_e8336982-fa4d-4d7c-b06f-9007953e1994_328_dldesign_0_cycle1_af2pred (protein)
chain: NANLQAAKVALASAEATLKHADAGVAAGTISPESAKKLYELAATLAKDAAEYAKKAGDAELAKKAEELAKEAKAKAEEMAAKAAA
binding in a display sort: not found

B36: design_615_ab801fab-270b-4f6a-b2b5-83c165df418c_2413_dldesign_0_cycle1_af2pred (protein)
chain: AAAALAAEALALREKGVAAAKAGRYALARNYFLQALITAGASPATIQAVVRALAAGAADPSTAPAAVAHADATVTAAAAAVAAA
binding in a display sort: not found

B37: design_615_ab801fab-270b-4f6a-b2b5-83c165df418c_863_dldesign_0_cycle1_af2pred (protein)
chain: AQAAEAALRTAEAVVRRAEEAIARGASPEELRALAKLAEVVAESLLAVAKTASPEQAKRLEEAAERARRAAEEARRAAERLEREAA
binding in a display sort: not found

B38: design_615_ab801fab-270b-4f6a-b2b5-83c165df418c_1665_dldesign_0_cycle1_af2pred (protein)
chain: MEEEKEKEKYIKELKKAAEEAIKTAKEAAKLDPKAGGALLKYVEASGKQALENAEKGDLETAKNQLEFMKQVLEIAKGTLAALKAA
binding in a display sort: not found
